Experimental data from article PMC5540273 (PLoS ONE, 2017).

Legend:
Conditions in all cases: concentration: 1 μM, replicates: in singlicate; n = 1
[1] = system: T1, PCTK2
T1 construct: gene CDK17

[2] = system: T2, PCTK3
T2 construct: gene CDK18

[3] = system: PDGFRA
[4] = system: PDGFRB
[5] = system: PDPK1
[6] = system: PFTAIRE2
[7] = system: T3, PFTK1
T3 construct: gene CDK14

[8] = system: PHKG1
[9] = system: PHKG2
[10] = system: PIK3C2B
[11] = system: PIK3C2G
[12] = system: PIK3CA
[13] = system: PIK3CB
[14] = system: PIK3CD
[15] = system: PIK3CG
[16] = system: T4, PIK4CB
T4 construct: gene PI4KB

[17] = system: PIKFYVE
[18] = system: PIM1
[19] = system: PIM2
[20] = system: PIM3
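Further: KINOMEscan kinase panel screen.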

Row | Structure (SMILES) | %Inh [1] | %Inh [2] | %Inh [3] | %Inh [4] | %Inh [5] | %Inh [6] | %Inh [7] | %Inh [8] | %Inh [9] | %Inh [10] | %Inh [11] | %Inh [12] | %Inh [13] | %Inh [14] | %Inh [15] | %Inh [16] | %Inh [17] | %Inh [18] | %Inh [19] | %Inh [20]
1 | CCn1c(-c2nonc2N)nc2c(C#CC(C)(C)O)nc(OC[C@H](N)c3ccccc3)cc21 [GSK943949] | 0% | 0% | 11% | 5% | 0% | 0% | 0% | 0% | 5% | 0% | 11% | 0% | 0% | 0% | 0% | 0% | 60% | 0% | 23% | 0%
2 | Cn1cc(-c2ccc3c(c2)CCN3C(=O)Cc2cccc(Cl)c2)c2c(N)ncnc21 [GSK2606590] | 0% | 7% | 84% | 100% | 40% | 18% | 32% | 17% | 0% | 89% | 0% | 0% | 15% | 0% | 39% | 0% | 0% | 31% | 0% | 8%
3 | Cl.Cl.NCC(C(=O)Nc1cc(Br)c(-c2ccnc3[nH]ccc23)s1)c1ccccc1 (centres unmarked) [GSK1269851] | 6% | 0% | 0% | 38% | 0% | 24% | 28% | 49% | 0% | 0% | 0% | 0% | 0% | 0% | 0% | 9% | 0% | 19% | 0% | 0%
4 | CC(=O)N1CCN(c2ccc(Nc3nccc(-c4sc(C(C)C)nc4-c4cccc(NS(=O)(=O)c5cccc(Cl)c5)c4)n3)cn2)CC1 [GSK1660437] | 99.9% | 100% | 73% | 99% | 0% | 49% | 57% | 0% | 0% | 0% | 0% | 0% | 13% | 0% | 0% | 0% | 0% | 0% | 0% | 89%
